# Hits are enriched below; roughly 5.4% of the tested compounds scored in any of these assays.
# Vaccinia mCherry – vaccinia inhibition (mCherry reporter) | Vaccinia virus mCherry reporter infection, fluorescence | Potency, µM (highest dose often 36.5 µM), for inactives: at the highest dose activity change, negative = inhibition, usual class: inhibitors | 0.63% of 310,000 active; calls by dose curve; tested in A549 cells; also: nearly all actives have a fitted effect of over 35% in size
# Lassa entry inh – blocks Lassa virus binding to or entry into cells. Lassa virus pseudotype entry inhibition, cell reporter. Potency, µM (top dose mostly 37.9 µM), inactives show at the top dose activity change, negative = inhibition, most hits filed as inhibitors. 1.2% of 300,000 active. AID 540256; calls by dose curve; tested in HEK293 cells; also: nearly all actives have a fitted effect of over 50% in size
# Marburg entry inh – inhibitors of Marburg virus binding or cell entry. Marburg virus pseudotyped entry inhibition, cell reporter. Potency, µM (doses to about 37.8 µM), for inactives: top-dose activity change, negative = inhibition, most hits filed as inhibitors. 1.8% of 300,000 active; calls by dose curve; tested in HEK293 cells
# VACV Venus inh – inhibitors of vaccinia virus (Venus reporter); Vaccinia virus Venus reporter expression, fluorescence; Potency, µM (doses to about 36.5 µM), for inactives: at the top dose activity change, negative = inhibition, hits mostly inhibitors; 0.46% of 330,000 active; AID 720580; calls by dose curve; tested in A549 cells; also: nearly all actives have a fitted effect of over 30% in size
# Sm TGR block – S. mansoni TGR enzyme inhibition. purified TGR, DTNB reduction, TNB absorbance 405 nm. Potency, µM (doses to about 114 µM), for the others: at the top dose activity change, negative = inhibition, hits mostly inhibitors. AID 485364. 3% of 360,000 active; active = well fitted inhibition curve with a large enough effect; inconclusive = small, poorly fitted or top-dose-only effect; inactive = no such curve, though single readings can be large or run the other way; also: nearly all actives have a fitted effect of over 60% in size
#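 TGR 20 nM + NADPH 100 uM (dispensed conc.), cpd preinc 15 min RT; start with NADPH (500 uM addition) then DTNB (15 mM addition). Kinetic TNB absorbance, 405 nm filter. Four-parameter Hill fit across titration.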
# FMDV antiviral – foot and mouth disease virus antiviral activity | 1.2% of 410,000 active | AID 1159524 | FMDV antiviral cell-based qHTS | Potency, µM (titrated, usually from 57.9 µM), without a hit: top-dose activity change, negative = inhibition, usual class: inhibitors; calls by dose curve; tested in HEK293T cells; also: read-out not given here; nearly all actives have a fitted effect of over 45% in size
# * marks the source's active call; other numbers are inactive results; i = inactive; ? = inconclusive; / = no result shown; ! = a repeat was not active; [ ] = remark or other dose. % is scaled to controls: 0 for no effect and ±100 for the full control effect; potency is read from the fitted curve at half-maximal effect.
SMILES,Vaccinia mCherry,Lassa entry inh,Marburg entry inh,VACV Venus inh,Sm TGR block,FMDV antiviral
Cc1ccc(-c2nc3nc(C)cc(N4CCN(c5cc(Cl)ccc5C)CC4)n3n2)cc1,-15.5%,12.5%[46.1 µM],9.1%[46.1 µM],-1.7%,-33.5%,-7.8%
CCN(C(=O)c1nn(-c2ccc(OC)c(Cl)c2)c(=O)c2c1c1ccccc1n2C)c1cc(OC)ccc1OC,-19.4%,6.7%[46.1 µM],?,-11.9%,3.1%,?
COc1ccc(/C(C)=N/N=C(N)N)c(O)c1,-5.2%,28.2%[46.1 µM],?,-4.5%,3.6%,-15.8%
O=C1/C(=C\Nc2ccc(Cl)cc2)CCN1c1ncccn1,/,-16.7%,?,-12.9%,15.8µM*,16.6%
COc1nc(Nc2nc3ccccc3c(=O)[nH]2)nc2ccc(C)cc12,2µM*,/,/,2µM*,-1.8%,45.3%
O=C(N/N=C/c1c[nH]c2ccccc12)C1CC1c1ccccc1 (configuration not stated),-23.6%,2.82µM*,?,-18.7%,5.2%,?
CC(C)n1cnc2c(Nc3ccc(F)c(Cl)c3)nc(NCCO)nc21,10µM*,/,/,?,2.5%,13.6%
CCOC(=O)c1ccccc1NC(=O)CSc1ccc(-c2sc(-c3ccccc3)nc2C)nn1,i,-23.1%[46.1 µM],/,-18.8%,-3.7%,-20.1%
COC(=O)c1c(C)oc2ccc(N(C(=O)c3ccncc3)S(=O)(=O)c3ccccc3)cc12,/,?,?,?,-21.3%,-12.8%
COc1cc(=O)n2c(c1C(=O)NCc1ccco1)CCN(C(=O)c1ccc(C)c(C)c1)CC2,-22.1%,/,/,-10.0%,/,-10.5%
Cc1ccc(S(=O)(=O)N2C[C@]3(O)C[C@@H]4C(=O)N(c5ccccc5)C(=O)[C@@H]4C[C@]3(OC(=O)NC3CCCC3)C2)cc1,-12.7%,/,/,-21.5%,/,15.8µM*
O=C(O)CSc1cc(NS(=O)(=O)c2ccc(Cl)cc2)c2ccccc2c1O,14.1µM*,?,?,?,7.08µM*,?
COc1cccc(NC(=O)CN(C)C(=O)C2CC(=O)N(CCc3ccc(OC)c(OC)c3)C2)c1 (configuration not stated),-12.0%,22.6%,-14.0%,-0.3%,/,-27.3%
N#CC1(NC(=O)COC(=O)c2ccccc2[N+](=O)[O-])CCCCC1,i,10.7%,?,-10.0%,-1.3%,21.4%
O=C1CCCc2cc(S(=O)(=O)N3CCCC(C(=O)Nc4ccc(F)c(Cl)c4)C3)ccc2N1 (configuration not stated),-6.6%,-27.2%[46.1 µM],/,-0.4%,-1.8%,31.6µM*
Cn1c(=O)oc2cc(S(=O)(=O)NCCN3CCc4ccccc4C3)ccc21,/,/,/,/,3.6%,5.62µM*
CC1CN(C(=O)c2ccc(CNS(=O)(=O)c3cccc(C(F)(F)F)c3)cc2)CC(C)O1 (configuration not stated),-7.4%,-30.1%,12.6µM*,-13.3%,0.0%,-14.2%
Cc1ccnc(NC(c2ccsc2)c2ccc3ccc(C)nc3c2O)c1 (configuration not stated),-20.5%,-8.9%[46.1 µM],?,-19.8%,/,-12.0%
CCOC(=O)c1scc(-c2ccccc2)c1S(=O)(=O)N1CCN(c2ccccc2OC)CC1,-19.4%,?,/,-13.8%,-0.7%,-19.7%
O=C(N/N=C/c1c[nH]c2ccccc12)C1CC1(c1ccccc1)c1ccccc1 (configuration not stated),?,?,?,?,-12.3%,8.9%
CCSc1nsc(NC(=O)Nc2cccc(OC)c2)n1,?,?,11.2µM*,?,4.1%,-25.6%
O=[N+]([O-])c1c(NCCO)cc(N2CCC3(CC2)OCCO3)c2nonc12,-14.3%,1.0%,3.4%,-21.4%,-3.3%,-13.1%
CS(=O)(=O)Nc1ccccc1Oc1ccccc1,/,0.1%,-1.3%,-8.3%,-16.3%,-13.2%
O=C(Nc1cccc(/C=C/c2ccccn2)c1)c1ccc(-n2cncn2)c([N+](=O)[O-])c1,14.1µM*,?,?,?,3.9%,?
CC1=C([N+](=O)[O-])C(c2ccccc2)C2=C(N1)c1ccccc1C2=O (configuration not stated),12.6µM*,?,?,?,14.1µM*,?
SMILES,Vaccinia mCherry,Lassa entry inh,Marburg entry inh,VACV Venus inh,Sm TGR block,FMDV antiviral
CCOC(=O)c1ccc(-n2c(CN(CC)CC)nc3ccc([N+](=O)[O-])cc3c2=O)cc1,/,/,/,/,11.2µM*,3.1%
CCCCCc1c(-c2ccc(Cl)cc2)ncn1CCc1ccccc1OC,-19.1%,/,/,-11.9%,/,-1.2%
Cc1cccc(/C=N\NC(=O)c2ccc(Cl)cc2)c1O,2.51µM*,11.2µM*,5.62µM*,?,1.6%,-2.6%
CN(C)CCCn1c(SCC(=O)N2c3ccccc3Sc3ccccc32)nc2ccccc2c1=O,?,?,?,14.1µM*,2.3%,?
Cc1ccc(CSc2ccc3nnc(CCNS(=O)(=O)c4ccc(C)cc4)n3n2)cc1,-5.2%,?,/,-9.2%,2.0%,13.2%
CC1CCn2c(nc3cc(C(=O)NCc4ccc(OC(C)C)cc4)ccc32)C1 (configuration not stated),i,19.8%[46.1 µM],/,-6.8%,18.3%,42.2%
Cc1cccc(OCCCC(=O)Nc2ccc(Br)cc2)c1,-15.1%,-3.6%,11.2µM*,-8.7%,-0.2%,-19.9%
CCOP(=O)(OCC)C(NC(=O)c1cc([N+](=O)[O-])cc([N+](=O)[O-])c1)C(F)(F)F (configuration not stated),?,2.0%[46.1 µM],-21.9%[46.1 µM],-4.4%,12.6µM*,-18.1%
O=C(CCSc1nc(-c2ccco2)cc(C(F)(F)F)n1)Nc1cccc(O)c1,-17.7%,-8.8%[46.1 µM],-3.1%[46.1 µM],-23.3%,-1.2%,?
O=C(CSc1nnc(-c2ccco2)c(-c2ccco2)n1)Nc1ccccc1,/,-10.8%,-3.2%,-9.6%,1.78µM*,-10.3%
O=C1C2=C(C(=O)c3ccccc31)[C@H]1O[C@](c3ccsc3)(Cc3ccccc31)O2,/,/,-7.7%[14.2 µM],/,/,/
COC(=O)N/N=C/c1ccc(OC(=O)/C=C/c2ccco2)cc1,i,16.1%[46.1 µM],2.6%[46.1 µM],-9.5%,?,6.5%
O=C(CCc1ccc(S(=O)(=O)NC2CCCCC2)cc1)N(Cc1ccccc1)Cc1ccccc1,?,?,12.6µM*,?,1.9%,32.0%
CC1(C)CC(=O)C(CC2CCCCC2=O)C(=O)C1 (configuration not stated),i,?,21.7%[46.1 µM],-11.3%,2.7%,-12.1%
CCN1CCN(C(=O)c2cnn3c(C(F)F)cc(-c4ccc(C)cc4)nc23)CC1,/,-22.9%,?,/,-1.2%,-23.9%
CN1CCc2cccc3c2C1Cc1ccc(O)c(O)c1-3 (configuration not stated),-14.2%,-0.2%,15.8µM*!,-14.0%,/,-14.3%
CN1C[C@H](CO)C=C2c3cccc4[nH]cc(c34)C[C@H]21,0.5%,/,/,-3.7%,11.2µM*,0.0%
Cc1cccc(OCCCC(=O)NC(C)C)c1,/,1.1%,-6.7%,11.2µM*,4.3%,7.1%
CCc1ccc(NC(=O)CN(c2ccc(Cl)cc2)S(=O)(=O)c2ccsc2C(=O)OC)cc1,-14.4%,?,/,-10.1%,31.6%,-3.6%

# Screening results deposited in PubChem BioAssay by National Center for Advancing Translational Sciences (NCATS).
